# In PubChem BioAssay (NCATS):
# Records with an inconclusive call do not appear. A number with no mark means an inactive call. The source made the active and inactive calls. The call rests on the fitted dose curve; in most records, active means well fitted curve in the direction sought with a large enough effect in the main read-out, with a control signal flat (not every such curve was filed as active); inconclusive means small, poorly fitted or top-dose-only effect, or effect the other way, or a change in a side signal; inactive means no such curve, though single readings can be large or run the other way.
# Assay: qHTS Validation Assay to Find Inhibitors of Chronic Active B-Cell Receptor Signaling (AID 485345)
# Details: ABC-DLBCL cells, chronic BCR signaling reporter, CBG luciferase; series mostly up to 46.1 µM; activity change: at the top concentration
# Text: NIH Molecular Libraries Probe Production Network [MLPCN]
# NIH Chemical Genomics Center [NCGC]
# PI Name: Dr. R. Eric Davis
# Diffuse large B-cell lymphoma (DLBCL) is the most common category of non-Hodgkin lymphoma, with ~20,000 new cases per year in the United States. DLBCL should be regarded as a collection of different neoplasms. Microarray gene expression analysis has defined two principal types of DLBCL, named for their similarity to normal B cell stages or activation states: a germinal center B-cell (GCB) type, and an activated B-cell (ABC) type. In ABC-DLBCL, a constitutive high-level activity of the NF-kappaB family of transcription factors has been observed (1) and NF-kappaB target genes are more highly expressed in ABC primary tumors than in GCB tumors. Functional studies have shown a constitutive high-level activity of the IkappaB (inhibitor of kappa-B) kinase (IKK) complex. […] Further analysis of DLBCL primary tumors for NF-kappaB target gene expression imply that although CARD11 is required for constitutive IKK activity in all ABC-DLBCL lines, mutations in CARD11 may be the root cause of IKK activation only in lines or tumors with such mutations. In other words, CARD11 mutations may explain NF-kappaB activation in only 10% of ABC-DLBCL cases. […] This process has been termed 'chronic active BCR signaling' (CABS).
# The goal of this screen is to find small-molecule inhibitors of the CABS pathway found in ABC-DLBCL lines using a cell-based assay that measures IkappaBalpa stability, which has already been extensively validated in the OCI-Ly3 line (PubChem AID:445; REF: 4).
# A cell-sensor assay for I-kappa-B-alpha stabilization has been developed. The assay uses green (CBG68) and red (CBR) emitting beetle luciferases [Chroma-GloTM developed by Promega Corp.] where the green luciferase is fused to IkappaBalpha and the red luciferase is present in its native state. Both luciferase genes are stably present in the TMD8 human ABC DLBCL cell line, but their expression is under the control of tetracycline-inducible promoters. Following the addition of doxycycline to induce expression of the luciferases, the green luminescence in control cultures rises only slowly because the CBG fusion partner IkappaBalpha is targeted by IKK activity for rapid degradation. In contrast, green luminescence rises rapidly in the presence of proteasome inhibitors or IKK inhibitors. The rise in red luminescence of CBR is not affected by proteasome or IKK inhibitors, and serves as normalization for cell number and nonspecific effects. Compounds were screened as a concentration-titration series that ranged from 46 uM to 3 nM.
# NCGC Assay Protocol Summary:
# Cells were seeded in 1536-well plates at 5000 cells/4uL in IMDM medium containing 0.5% FBS, w/o phenol red, 1% penicillin/streptomycin. Then, 23 nL of compounds or DMSO were delivered to each well using a pin tool. One uL 20ng/ml doxycycline was then dispensed into white solid 1536-well plates and the plates were incubated at 37C/5% C02 in a cell incubator for 4 hrs. Then 4 uL luminescent substrate mix (in-house prepared: 150 mM Tris-Cl, pH 7.6, 3 mM MgCl2, 1% Triton X-100, 5 mM DTT, 0.2 mM CoA, 0.15 mM ATP, 5 mM D-luciferin, final concentrations) was added to each well. The plate was incubated at r.t. for 10-15 min. The plates were measured on a ViewLux plate reader for green luminescence (540/20 nm filter) and red luminescence (618/8 nm filter). The green and red luminescent signals were corrected for red and green luminescence filter overlap using previously determined filter calibration constants (determined using the procedure outlined in the Promega Technical Manual; REF 4). The %Activity was determined from the ratio of corrected green/red luminescent values. MG132 were used as control. Green luminescent and ratio %Activity was determined by normalizing to the difference in signal between basal cells (0% Activity) and cells incubated with 10 uM of the proteasome inhibitor MG-132 (100% Activity). […]
# Potency means the concentration at half of the fitted maximal effect.
SMILES,activity change [%],Potency
N[C@@H](COP(=O)(O)O)C(=O)O,0.266,
COc1ccc(CN(CCN(C)C)c2ccccn2)cc1,-5.36,
CCN(CC)CCCN(c1ccccc1)C1Cc2ccccc2C1,-9.5,
c1ccc2c(c1)CCCC2C1=NCCN1 (stereo not given),-4,
Cc1ccc(S(=O)(=O)NC(=O)NN2CCCCCC2)cc1,-5.78,
CN1C[C@H](C(=O)N[C@]2(C)O[C@@]3(O)[C@@H]4CCCN4C(=O)[C@H](Cc4ccccc4)N3C2=O)C[C@@H]2c3cccc4[nH]cc(c34)C[C@H]21,-28.6,
CCN(CC)CC(=O)Nc1c(C)cccc1C,-10.6,
CC(C)COCC(CN(Cc1ccccc1)c1ccccc1)N1CCCC1 (stereo not given),1.29,
CCCN(CCC)C(=O)C(CCC(=O)O)NC(=O)c1ccccc1 (stereo not given),-0.0544,
CCN1CCc2nc(N)oc2CC1,-20.1,
O=C(O)CP(=O)(O)O,-2.33,
CC(C)(C)c1ccc(C(=O)CCCN2CCC(OC(c3ccccc3)c3ccccc3)CC2)cc1,2.4,
C[N+](C)(C)CCCCCCCCCC[N+](C)(C)C,-1.19,
CCOC(=O)C1=C(C)NC(C)=C(C(=O)OC)C1c1cccc([N+](=O)[O-])c1 (stereo not given),,9.2 µM (active)
C[N+](C)(C)CCOC(N)=O,-2.74,
NCCCNCCSP(=O)(O)O,5.63,
CC(C)(C)NCC(O)c1cc(O)cc(O)c1 (stereo not given),3.03,
FC(F)(F)c1ccccc1-n1ccnc1,0.142,
NC1=NCC2c3ccccc3Cc3ccccc3N12 (stereo not given),-6.76,
O=c1[nH]c(=O)n([C@H]2C[C@H](O)[C@@H](CO)O2)cc1Br,2.78,

SMILES,activity change [%],Potency
CCN(CC)CCNC(=O)c1ccc(NC(C)=O)cc1,-7.63,
CN(C)C(=O)Oc1cccc([N+](C)(C)C)c1,-1.89,
COC(=O)C1=C(C)NC(C)=C(C(=O)OC(C)(C)CN(C)CCC(c2ccccc2)c2ccccc2)C1c1cccc([N+](=O)[O-])c1 (stereo not given),11.1,
CC(=O)OCC1=C(C(=O)O)N2C(=O)[C@@H](NC(=O)Cc3cccs3)[C@H]2SC1,-5.43,
CC(C)(Oc1ccc(CCNC(=O)c2ccc(Cl)cc2)cc1)C(=O)O,1.58,
COc1ccc2c(c1OC)C(=O)O[C@@H]2[C@H]1c2c(cc3c(c2OC)OCO3)CCN1C,-20.8,
C[C@H](CS)C(=O)N1CCC[C@H]1C(=O)O,-4.87,
NC(=O)c1ncn([C@@H]2O[C@H](CO)[C@@H](O)[C@H]2O)c1O,-2.09,
CCN(CC)CCOCCOC(=O)C1(c2ccccc2)CCCC1,1.16,
COC(=O)[C@@H](N)Cc1ccc(O)c(O)c1,-5.34,
NC(Cc1ccc(Cl)cc1)C(=O)O (stereo not given),-2.7,
CCCCNC(=O)NS(=O)(=O)c1ccc(C)cc1,-4.14,
CNCCC(Oc1ccccc1OC)c1ccccc1 (stereo not given),-9.48,
Cc1cccc(C)c1NC(=O)C(C)N (stereo not given),9.27,
CC1=C(C)C(=O)C(CCCCC#CCCCC#CCO)=C(C)C1=O,,16.4 µM (active)
CCn1ccnc1CC1COc2ccccc2O1 (stereo not given),-4.8,
CCCN1C[C@H](CSC)C[C@@H]2c3cccc4[nH]cc(c34)C[C@H]21,-19.7,
CN/C(=C\[N+](=O)[O-])NCCSCc1ccc(CN(C)C)o1,-2.81,
CCc1c(C)[nH]c2c1C(=O)C(CN1CCOCC1)CC2 (stereo not given),-16.9,
Cc1nc2c([nH]1)c(=O)n(C)c(=O)n2Cc1ccco1,1.52,
